This is an account of results in PubChem BioAssay.

Molecules are shown by their SMILES. The source made the active and inactive calls.

The nature of test [1]: adipocyte viability effects, profiling panel, cell-based, 3T3-L1 adipocytes, calcein-AM fluorescence, 48 h, basal (AID 1163). The settings on record: 3T3-L1 adipocytes viability, higher = more signal.
The nature of test [2]: HepG2 cell viability effects, profiling panel, calcein-AM fluorescence, 48 h, basal (AID 1164). The settings on record: higher = more signal.
A short description of test [3]: MM1S cell viability effects, profiling panel, calcein-AM fluorescence, 48 h, basal (AID 1165).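 Also: viability of MM1S multiple myeloma cells under basal unstimulated conditions.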 The settings on record: higher = more signal.
Test [4] in a line: basal RPMI8226 viability, no added stimulus, profiling panel, cell-based, calcein-AM fluorescence, 48 h, PK04 Diversity Set (AID 1166).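 Also: cells grown under basal conditions without added stimulus.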 The following applies: RPMI8226 myeloma viability, higher = more signal.
A short description of test [5]: basal HepG2 mitochondrial membrane potential changes, profiling panel, cell-based, JC-1 fluorescence, 24 h, 100 nL compound (AID 1167). The following applies: higher = more signal.
The nature of test [6]: basal 3T3-L1 adipocyte mitochondrial potential changes, profiling panel, cell-based, JC-1 fluorescence, 3T3-L1 adipocytes, 24 h, 100 nL compound (AID 1168). The settings on record: JC-1 mitochondrial fluorescence, higher = more signal, called active from +8 up or from −8 down.
A short description of test [7]: basal RPMI8226 mitochondrial membrane potential changes, profiling panel, cell-based, JC-1 fluorescence, 24 h, 100 nL compound (AID 1169). The following applies: RPMI8226 myeloma, JC-1 mitochondrial potential fluorescence, higher = more signal.
Test [8] in a line: basal MM1S mitochondrial membrane potential changes, profiling panel, cell-based, JC-1 fluorescence, 24 h, 100 nL compound (AID 1170). The following applies: higher = more signal.
Test [9] in a line: A549 lung cancer cell viability effects, profiling panel, resazurin fluorescence, 24 h, PK04 Diversity Set (AID 1171). The following applies: higher = more signal, called active from +8 up or from −8 down. For orientation: Resazurin is reduced to fluorescent resorufin, in cell work by metabolically active cells.
A short description of test [10]: HepG2 liver cancer cell viability effects, profiling panel, resazurin fluorescence, 24 h, PK04 Diversity Set (AID 1172). The following applies: higher = more signal.
Test [11] in a line: basal S. cerevisiae growth modulation, no modifier, primary screen, OD600, strain BY4716, 24 h, basal condition (AID 1173). The following applies: OD600, 24 h, higher = more signal, called active from +8 up or from −8 down.
The nature of test [12]: MM1S myeloma cell viability, profiling panel, resazurin fluorescence, basal, 24 h, PK04 Diversity Set (AID 1174).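 Also: MM1S multiple myeloma cell line.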 The settings on record: higher = more signal, called active from +8 up or from −8 down.
Test [13] addresses Dihydroorotate dehydrogenase (quinone), mitochondrial (Plasmodium falciparum (isolate 3D7)) (UniProt Q08210). In words: PfDHODH enzyme inhibitors, primary screen, biochemical, C-terminal His tag, absorbance 600 nm (AID 1175).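 Also: recombinant parasite enzyme with a five histidine tag at its C terminus.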 The settings on record: DCIP absorbance 600 nm, higher = more signal, called active from +8 up or from −8 down.
Test [14] is described as follows: S. cerevisiae RM11-1a growth modifiers, primary screen, strain RM11-1a, OD600, basal, 24 h (AID 1177).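 Also: cultures grown under basal conditions with no added stressor.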 The settings on record: OD600, 24 h, higher = more signal, called active from +8 up or from −8 down.
A short description of test [15]: E. coli acrAB mutant growth effects, primary screen, E. coli filamentation inducers, strain DRC39, OD650, 24 h (AID 1178).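 Also: growth measured as culture turbidity by optical density at 650 nm.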 The settings on record: higher = more signal, called active from +8 up or from −8 down.
Test [16] can be described thus: E. coli acrAB mutant growth effects, primary screen, E. coli filamentation inducers, strain DRC39, OD650, 48 h (AID 1179).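 Also: screen aims at cell division blockers that make cells filament.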 The following applies: E. coli DRC39 delta-acrAB growth, higher = more signal, called active from +8 up or from −8 down.
The nature of test [17]: RPMI8226 myeloma cell viability, profiling panel, resazurin fluorescence, basal, 24 h, PK04 Diversity Set (AID 1180).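 Also: RPMI8826 multiple myeloma cell line at 5000 cells per well.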 The settings on record: higher = more signal.
The target of test [18] is E3 ubiquitin-protein ligase XIAP (Homo sapiens) (UniProt P98170). In words: XIAP binders, primary screen, biophysical, small-molecule microarray, fluorescence 635 nm (AID 1181).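 Also: score merges 667 nm emission and signal to noise over triplicate slides.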 The settings on record: small-molecule microarray binding, higher = more signal.
E3 ubiquitin-protein ligase XIAP (Homo sapiens), sequence (P98170 whole entry, looked up): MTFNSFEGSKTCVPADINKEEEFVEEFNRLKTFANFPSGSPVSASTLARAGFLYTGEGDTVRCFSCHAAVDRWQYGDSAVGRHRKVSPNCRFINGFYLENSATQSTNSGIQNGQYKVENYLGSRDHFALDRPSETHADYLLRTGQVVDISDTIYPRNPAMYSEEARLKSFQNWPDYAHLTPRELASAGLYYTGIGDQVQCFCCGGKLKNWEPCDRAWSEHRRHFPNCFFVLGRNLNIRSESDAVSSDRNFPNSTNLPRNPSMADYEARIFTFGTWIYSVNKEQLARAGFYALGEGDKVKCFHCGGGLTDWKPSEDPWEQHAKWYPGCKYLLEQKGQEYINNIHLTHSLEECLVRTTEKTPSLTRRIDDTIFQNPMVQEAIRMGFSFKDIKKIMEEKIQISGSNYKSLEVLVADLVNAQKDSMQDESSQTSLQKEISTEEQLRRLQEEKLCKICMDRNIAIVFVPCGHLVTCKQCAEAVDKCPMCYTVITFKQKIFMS
In test [19] the test system is XIP peptide (Xip251-270) binding. The experiment in a line: small-molecule binders of XIP peptide, primary screen, biochemical, small-molecule microarray, fluorescence 635/667 nm, 0.1 µg/mL protein (AID 1182). The following applies: fluorescent protein binding, 635 nm, higher = more signal, called active from +8 up or from −8 down.
For test [20], the system named is XIP peptide (Xip251-270). In words: small-molecule binders of XIP peptide, primary screen, biochemical, small-molecule microarray, fluorescence 635/667 nm, 0.5 µg/mL protein (AID 1183). The following applies: small-molecule microarray binding, fluorescence 635 nm; higher = more signal.

Dihydroorotate dehydrogenase (quinone), mitochondrial (Plasmodium falciparum (isolate 3D7)), sequence (Q08210 whole entry, looked up): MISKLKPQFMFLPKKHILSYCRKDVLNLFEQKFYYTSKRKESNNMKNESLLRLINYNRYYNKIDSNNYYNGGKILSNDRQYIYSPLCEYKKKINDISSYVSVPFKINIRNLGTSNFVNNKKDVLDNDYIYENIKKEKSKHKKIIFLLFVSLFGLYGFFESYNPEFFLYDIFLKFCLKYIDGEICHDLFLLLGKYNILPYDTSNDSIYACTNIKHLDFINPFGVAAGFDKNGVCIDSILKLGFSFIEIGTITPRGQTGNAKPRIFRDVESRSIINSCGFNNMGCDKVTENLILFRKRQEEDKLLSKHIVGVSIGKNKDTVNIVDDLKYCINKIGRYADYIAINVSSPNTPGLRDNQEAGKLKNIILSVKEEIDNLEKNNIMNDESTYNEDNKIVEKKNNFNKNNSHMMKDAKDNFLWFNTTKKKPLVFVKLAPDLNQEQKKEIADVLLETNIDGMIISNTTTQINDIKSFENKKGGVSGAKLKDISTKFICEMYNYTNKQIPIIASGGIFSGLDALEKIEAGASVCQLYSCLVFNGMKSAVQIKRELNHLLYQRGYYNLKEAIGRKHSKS

Regarding `C=CCN1C(=O)[C@@]2(O[C@@H](CCn3cc(CCO)nn3)[C@H]([Si](C)(C)c3ccc(OC)cc3)[C@H]2C)c2cc(NC(=O)c3ccc(OC)cc3)ccc21`, the z-score in [1] is 1.2; in test [2], -0.408; in test [3], -2.91; in test [4], -3.3; in [5], 0.978; in [6] it was 0.659 (inactive). Moreover, the z-score in test [7] is -0.925; in [8], 0.212; in [9], -1.27 (inactive); in [10], -0.322; in [11] it was -4.11 (inactive); in [12], -1.55 (inactive). Also, the z-score in [14] is 0.901 (inactive); in [15], 1.55 (inactive); in test [16], 1 (inactive); in test [17] it was -1.51. For the same compound, the composite z-score in test [13] was -0.118 (inactive); in test [18], -0.168; in test [19], -0.025 (inactive); in test [20], 0.442.

Turning to `O=C1c2ccccc2C(=O)c2cc([C@H]3Oc4ccccc4S(=O)(=O)N4CCC[C@@H]34)ccc21`, the z-score in test [1] is 1.07; in [2], 0.158; in [3], -2.6; in test [4] it was 0.558; in test [5], 2.04; in test [6] it was 0.282 (inactive). In addition, the z-score was 0.103 in test [7]; -0.752 in test [8]; 0.623 (inactive) in [9]; 1.62 in test [10]; -2.8 (inactive) in test [11]; 0.566 (inactive) in [12]. Besides, the z-score in test [14] was -1.5 (inactive); in [15], 2.89 (inactive); in test [16], 1.21 (inactive); in test [17], 0.476. For the same compound, the composite z-score is 0.342 (inactive) in [13], 0.0374 in test [18], -1.15 (inactive) in test [19] and -1.82 in [20].

For the compound `COC(=O)[C@@]1(CCC(=O)OC(C)(C)C)COC(c2ccc(OCCCO)cc2)=N1`, the z-score in [1] was 1.52; in test [2], -0.528; in test [3] it was 0.203; in [4], -0.0712; in test [5], -0.407; in test [6], -0.0189 (inactive). Also, the z-score was 0.614 in test [7]; 0.396 in [8]; 0.307 (inactive) in [9]; 0.863 in test [10]; -1.27 (inactive) in test [11]; 0.867 (inactive) in [12]. Moreover, the z-score in [14] is -0.612 (inactive); in test [15] it was 2.83 (inactive); in [16], 1.14 (inactive); in test [17], 1.1. For the same compound, the composite z-score in [13] was -0.402 (inactive); in test [18] it was -0.217; in test [19], -0.191 (inactive); in test [20], -1.66.

For the compound `COc1ccc(C#Cc2ccc3c(c2)[C@]2(C(=O)N3)[C@H](c3ccc(O)cc3)N3[C@H](c4ccccc4)[C@H](c4ccccc4)OC(=O)[C@H]3[C@@H]2C(=O)N2CCN(c3ncccn3)CC2)cc1`, the z-score in test [1] is 1.37; in test [2], 0.385; in test [3], -0.233; in [4], -0.474; in [5] it was -0.16; in test [6], 1.57 (inactive). Also, the z-score in test [7] was -0.719; in test [8], 0.463; in test [9], 0.682 (inactive); in test [10], -0.169; in test [11], 0.0719 (inactive); in test [12], 0.95 (inactive). Further, the z-score in test [14] was 0.537 (inactive); in [15], 0.0488 (inactive); in test [16] it was 0.255 (inactive); in test [17] it was 1.19. Also, the composite z-score was 0.848 (inactive) in test [13], -0.0062 in test [18], 1.62 (inactive) in test [19] and 0.388 in test [20].

For `Cc1ccc(S[C@]2(C(=O)NCC(C)C)CC(=O)N(C(C)C)[C@@H]2c2ccc(CO)cc2)cc1`, the z-score in test [1] was 2.25; in [2] it was -1.49; in test [3], 0.623; in test [4], -0.954; in test [5] it was 0.34; in [6] it was -0.446 (inactive). In addition, the z-score was 0.134 in test [7]; 0.381 in [8]; 0.443 (inactive) in test [9]; -0.784 in test [10]; 0.225 (inactive) in test [11]; 1.13 (inactive) in [12]. In addition, the z-score was -1.24 (inactive) in [14], 1.49 (inactive) in test [15], 0.719 (inactive) in [16] and 0.687 in test [17]. Besides, the composite z-score is -0.052 (inactive) in test [13], -0.0481 in test [18], -0.467 (inactive) in test [19] and -0.284 in test [20].

In the case of `CCOC(=O)C[C@H]1[C@H](OC(=O)Cc2ccc3c(c2)OCO3)[C@@H](NC(=O)c2ccc3ccccc3c2)c2cc(OCCCO)ccc2N1C(=O)c1ccc2ccccc2n1`, the z-score is 0.898 in test [1]; 1.94 in test [2]; -0.144 in [3]; 0.934 in test [4]; 2.77 in test [5]; 3.13 (inactive) in test [6]. Besides, the z-score in [7] was 0.319; in test [8], 1.64; in test [9], 1.09 (inactive); in test [10], 1.36; in test [11], -1.73 (inactive); in test [12] it was -0.0816 (inactive). Besides, the z-score in test [14] is -4.07 (inactive); in [15], 1.23 (inactive); in test [16], 0.0331 (inactive); in test [17], -0.375. Moreover, the composite z-score in test [13] was 0.623 (inactive); in test [18], 0.128; in test [19], 0.467 (inactive); in test [20] it was -0.275.

As for `COc1ccc([Si](C)(C)[C@H]2[C@H](CC(=O)N(CCO)Cc3ccccc3)O[C@@]3(C(=O)N(Cc4ccc(N5CCOC5=O)cc4)c4ccccc43)[C@@H]2C)cc1`, the z-score was 1.17 in [1]; -0.721 in test [2]; -0.931 in [3]; 0.17 in [4]; 1.51 in test [5]; 0.647 (inactive) in [6]. Also, the z-score in test [7] was -1.19; in test [8], 0.188; in test [9], -1.36 (inactive); in test [10] it was -0.292; in [11], -0.693 (inactive); in [12], -1.98 (inactive). Moreover, the z-score in test [14] is 2.73 (inactive); in test [15], 1.42 (inactive); in test [16], 1.29 (inactive); in test [17] it was -2.8. Also, the composite z-score was 0.374 (inactive) in test [13], 0.144 in [18], 1.01 (inactive) in test [19] and 0.631 in test [20].

Consider `CO[C@H]1O[C@H](CO)[C@@H](OC(=O)Nc2ccccc2)[C@H](OC(=O)Nc2ccccc2-c2ccccc2)[C@H]1OC(=O)Nc1ccccc1-c1ccccc1`, for which the z-score in test [1] is 1.59; in test [2], -4.94; in test [3] it was -3.51; in [4], -4.34; in [5] it was -1.05; in test [6] it was 3.65 (inactive). Further, the z-score was -1.17 in [7]; -1.64 in test [8]; -6.11 (inactive) in test [9]; -4.93 in test [10]; -2.12 (inactive) in [11]; -6.52 (inactive) in test [12]. For the same compound, the z-score in [14] is 0.145 (inactive); in test [15], 0.218 (inactive); in test [16], -0.414 (inactive); in test [17] it was -5.34. The composite z-score in [13] is -0.551 (inactive); in test [18], 0.113; in test [19] it was 1.32 (inactive); in [20], 0.896.
